According to PubChem BioAssay AID449762 (Southern Research Specialized Biocontainment Screening …, 2010):
Screen size: about 330,000 compounds; about 1,900 (0.58%) were called active. Inconclusive results (about 4%) are left out. Rule as the data show it: inconclusive = inhibition above about 70% without an active follow-up result; inactive = below that. These entries were drawn from the full list. Measured potencies and affinities stand elsewhere.

Test: M. tuberculosis growth inhibition, HTS (AID 449762);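 also: bacterial growth assessed after seven days of incubation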
Conditions: M. tuberculosis H37Rv growth inhibition, 7H9 media; at 25 µM; stronger effect = higher value

Row | SMILES | inhibition
1 | CCOC(=O)CNC(=O)CNC(=O)c1ccc(OCC(C)C)cc1 | 22.7% (inactive)
2 | CCOC(=O)c1sc2c(c1C)C(c1cccs1)C1=C(CCCC1=O)N2 (stereo unspecified) | 11.9% (inactive)
3 | Cn1c(=O)c2c(nc(NCc3ccc4c(c3)OCO4)n2C)n(C)c1=O | -2.77% (inactive)
4 | COc1ccccc1CCNC(=O)C(=O)Nc1cc2c3c(c1)CC(=O)N3CCC2 | 57.3% (inactive)
5 | O=C(CSc1nnc(CNC(=O)c2ccccc2)o1)c1ccc(Cl)cc1 | 1.96% (inactive)
6 | O=C(O)CSc1ccccn1 | 2.15% (inactive)
7 | O=C(O)CCSc1ccccn1 | -6.45% (inactive)
8 | COC(=O)CC1C(=O)NCCN1C(=O)c1ccc([N+](=O)[O-])cc1 (stereo unspecified) | -0.41% (inactive)
9 | O=S(=O)(Nc1ccc(Cl)cn1)c1ccc(F)cc1 | -1.48% (inactive)
10 | COc1cc2c(cc1NC(=O)COC(=O)[C@@H](NS(=O)(=O)c1ccccc1)C(C)C)oc1ccccc12 | 6.17% (inactive)
11 | Clc1ccc(N2CCNCC2)nn1 | -10.1% (inactive)
12 | Cc1onc(-c2ccccc2Cl)c1C(=O)Nc1cccc2cccnc12 | 14.3% (inactive)
13 | COc1cc(NC(=O)c2c(-c3ccccc3Cl)noc2C)c2ncccc2c1 | -6.92% (inactive)
14 | Cn1cc(S(=O)(=O)N2CCC3(CC2)OCCO3)c(=O)n(C)c1=O | -0.14% (inactive)
15 | CC1=C(C(=O)OCc2ccccc2)C(c2cccc(F)c2)NC(=O)N1 (stereo unspecified) | -8.13% (inactive)
16 | Cc1cccc(-n2ncc3c2CCCC3NC(=O)C2=CC(=O)CC(C)(C)O2)c1C (stereo unspecified) | -0.85% (inactive)
17 | Cc1ccc(N(CC(=O)Nc2cc(C)cc(C)c2)S(=O)(=O)c2c(C)noc2C)cc1 | 6.89% (inactive)
18 | O=C(OCC(=O)C12CC3CC(CC(C3)C1)C2)c1ccccc1O | 6.66% (inactive)
19 | Cc1cc(C)cc(NC(=O)c2cccn2-c2ncc(C(F)(F)F)cc2Cl)c1 | 6.22% (inactive)
20 | CN(C)C(=O)c1cccn1-c1ncc(C(F)(F)F)cc1Cl | -4.51% (inactive)
21 | NC(=O)CCNC(=O)c1ccc(Cl)cc1 | -5.92% (inactive)

Row | SMILES | inhibition
22 | Cc1ccc(NC(=O)CN2C(=O)C3CC=CCC3C2=O)cc1S(=O)(=O)N1CCOCC1 (stereo unspecified) | -2.53% (inactive)
23 | CC(/C=C/c1ccccc1)=N\NC(=S)NC(C)C | 28.1% (inactive)
24 | COC(=O)N/N=C(C)/C=C/c1ccccc1 | -8.99% (inactive)
25 | Cc1ncc(CSc2nnnn2-c2ccccc2)c(N)n1 | 1.43% (inactive)
26 | O=C(O)CCn1c(SCc2ccccc2)nc2ccccc21 | 2.64% (inactive)
27 | O=C(O)Cn1c(SCc2ccccc2)nc2ccccc21 | 2% (inactive)
28 | COC(=O)C1=C(c2ccc(OC)c(OC)c2)C[C@@H]2CC[C@H]1N2C(=O)NC1Cc2ccccc2C1 | -10% (inactive)
29 | Cc1ccc(C(=O)Nc2ccccc2NC(=O)c2ccc(C)o2)o1 | 7.31% (inactive)
30 | Cc1cc(C(=O)CSc2nnc(N)s2)c(C)n1CCc1ccc(Cl)cc1 | 9.47% (inactive)
31 | Cc1cc(C(=O)CSc2nnnn2C)c(C)n1CCc1ccc(Cl)cc1 | 4.63% (inactive)
32 | Oc1ccc(/C=N/Nc2cc(N3CCCC3)nc(N3CCCC3)n2)cc1 | 4.32% (inactive)
33 | COc1ccc(/C=N/Nc2nc(N3CCCC3)nc(N3CCCC3)n2)cc1 | -3.33% (inactive)
34 | CCN(CC)C(=O)CSc1nc2[nH]ncc2c(=O)[nH]1 | -0.87% (inactive)
35 | COc1cc2[nH]c3ccccc3c2cc1C | -8.31% (inactive)
36 | Cc1ccc(C)c2c1[nH]c1ccccc12 | 6.73% (inactive)
37 | O=c1oc(CCO)cc2ccc(Br)cc12 | 9.08% (inactive)
38 | COc1ccccc1NC(=O)c1c[nH]c2ccccc12 | 0.76% (inactive)
39 | CN1CCN(C(=O)CCN2C(=O)/C(=C/c3ccccc3Cl)SC2=S)CC1 | 49.8% (inactive)
40 | Cc1ccc(/C=C2\SC(=S)N(CCCC(=O)Nc3ccccn3)C2=O)cc1 | 0.58% (inactive)
41 | O=C(CCN1C(=O)/C(=C/C=C/c2ccccc2)SC1=S)Nc1ccccn1 | -4.47% (inactive)
42 | O=C(CCN1C(=O)/C(=C/c2ccccc2Cl)SC1=S)N1CCOCC1 | 69% (inactive)

Row | SMILES | inhibition
43 | COC(=O)c1ccc(NC(=S)NC(=O)c2cccnc2)cc1 | -0.36% (inactive)
44 | COc1ccccc1-n1c(O)c(C=NCCN2CCNCC2)c(=O)[nH]c1=O | -7.53% (inactive)
45 | COC(=O)c1ccc(NC(=O)c2ccc3nccnc3c2)cc1 | -7.47% (inactive)
46 | CCN(CC)S(=O)(=O)c1ccc(S(=O)(=O)Nc2c(C)nn(C)c2C)cc1 | -5.92% (inactive)
47 | COc1ccc(-c2c(C(F)(F)F)oc3cc(OCC(=O)Nc4ccccc4C(F)(F)F)ccc3c2=O)cc1OC | 10.6% (inactive)
48 | CSc1nncc(-c2ccccc2)n1 | -0.45% (inactive)
49 | O=C(Cc1ccc(F)cc1)N1CCC(N2CCC(C(=O)N3CCOCC3)CC2)CC1 | 4.87% (inactive)
50 | CCCCn1nnc(NC(=O)CCC)n1 | -12.6% (inactive)
51 | OC(c1ccccc1)C1CN(Cc2ccccc2)CCC1(O)c1ccccc1 (stereo unspecified) | 2.62% (inactive)
52 | OC1(c2ccccc2)CCN(Cc2ccccc2)C2CCCCC21 (stereo unspecified) | -3.63% (inactive)
53 | CN1C(C(=O)NCc2ccc(OC(F)(F)F)cc2)CC2Cn3c(nc4cc5ccccc5cc43)C21 (stereo unspecified) | 57.5% (inactive)
54 | CN1C(C(=O)NCc2ccc(OC(F)(F)F)cc2)CC2Cn3c(nc4ccccc43)C21 (stereo unspecified) | -3.09% (inactive)
55 | Cc1ccc(S(=O)(=O)N[C@H](C(=O)N2CCC(C(=O)N[C@@H](CCC(N)=O)C(=O)O)CC2)C(C)C)cc1 | -8.96% (inactive)
56 | CN1CCN2c3ncccc3Cc3ccccc3C2C1 (stereo unspecified) | -1.61% (inactive)
57 | CN1CCN2c3ncccc3Cc3ccccc3[C@@H]2C1 | 8.88% (inactive)
58 | O=C(c1cc(C(=O)N2CCOCC2)c2nc3ccccc3n2c1)c1ccccc1O | 1.28% (inactive)
59 | COc1ccc(C(=O)CSc2nnc(CNc3ccc(F)cc3)o2)cc1 | 15.6% (inactive)
60 | COc1ccc(C(=O)CSc2nnc(CNc3ccc(C)cc3C)o2)cc1 | -7.42% (inactive)
61 | C=CCNC(=O)COC(=O)c1ccc(Sc2nncn2C)c([N+](=O)[O-])c1 | -2.55% (inactive)
